Measured values reported in PubChem BioAssay (EPA / NIEHS).
Results filed as inconclusive are left out. The source made the active and inactive calls. Rule for the calls: active = hit-call score of the fitted dose curve at least 0.9, where 1 is the maximum; inconclusive = response in the unintended direction; inactive = score below 0.9.

Target: Adra2b (gene 24174) (UniProt P19328)
Experiment: NVS_GPCR_rmAdra2B: NovaScreen (NVS) G Protein-Coupled Receptor Assay for hybird cells Adrenergic, Alpha 2B Receptor (Adra2B) (AID 2283306)
Outline: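 Compounds screened first at 25 uM in duplicate, with actives followed up in concentration-response; specific radioligand displacement from hybrid neuroglioma/blastoma cell membrane preparations measured by filter scintillation counting after 1 h, normalized to DMSO.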

Adra2b (gene 24174), sequence (P19328 whole entry, looked up): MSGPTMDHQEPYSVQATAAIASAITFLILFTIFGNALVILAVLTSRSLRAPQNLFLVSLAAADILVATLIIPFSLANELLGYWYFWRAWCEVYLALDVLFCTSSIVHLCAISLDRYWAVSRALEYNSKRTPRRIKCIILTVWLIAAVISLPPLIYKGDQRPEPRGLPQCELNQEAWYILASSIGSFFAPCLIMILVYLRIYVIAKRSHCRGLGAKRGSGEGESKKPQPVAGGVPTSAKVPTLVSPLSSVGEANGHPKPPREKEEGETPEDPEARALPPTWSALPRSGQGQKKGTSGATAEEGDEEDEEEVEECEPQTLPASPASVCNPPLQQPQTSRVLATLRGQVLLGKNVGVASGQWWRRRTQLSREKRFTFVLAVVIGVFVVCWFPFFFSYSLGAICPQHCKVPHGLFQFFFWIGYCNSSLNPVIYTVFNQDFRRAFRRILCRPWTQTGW

| SMILES | AC50 |
| --- | --- |
| CCN1CCC2(CC1)COc1cc3c(cc12)N(C(=O)c1ccc(-c2ccc(-c4nnc(C)o4)cc2C)cc1)CC3 | 10.1 µM (active) |
| COc1cc(-c2ccc(N)c(OC)c2)ccc1N | 15.5 µM (active) |
| CC(=O)[O][Hg][c]1ccccc1 | 11.9 µM (active) |
| C=C(C)C(=O)[O][Sn]([CH2]CCC)([CH2]CCC)[CH2]CCC | 3.08 µM (active) |
| CCC(=O)C(CC(C)N(C)C)(c1ccccc1)c1ccccc1 (centres undefined) | 6.79 µM (active) |

Target: rat Somatostatin Receptor (SST), Sstr1 (gene 25033) (UniProt P28646)
Sequence (P28646 whole entry, looked up): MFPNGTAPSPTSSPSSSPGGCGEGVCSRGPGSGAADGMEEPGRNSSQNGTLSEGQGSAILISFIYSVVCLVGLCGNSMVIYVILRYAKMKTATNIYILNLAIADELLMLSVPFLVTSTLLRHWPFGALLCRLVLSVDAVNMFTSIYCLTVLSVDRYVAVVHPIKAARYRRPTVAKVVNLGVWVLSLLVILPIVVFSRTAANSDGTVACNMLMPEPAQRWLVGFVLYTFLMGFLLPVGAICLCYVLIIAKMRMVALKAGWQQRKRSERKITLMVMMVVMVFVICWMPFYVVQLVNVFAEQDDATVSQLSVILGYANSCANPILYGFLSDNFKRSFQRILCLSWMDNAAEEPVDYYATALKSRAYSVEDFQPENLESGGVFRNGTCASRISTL
Experiment: NVS_GPCR_rSST: NovaScreen (NVS) G Protein-Coupled Receptor Assay for rat Somatostatin Receptor (SST) (AID 2283314)
Outline: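 Single-concentration duplicate screen (25 uM), then concentration-response up to 50 uM for chemicals passing a threshold such as 30% inhibition. Membranes came from rat forebrain. Binding was measured 1 h post-dose by filter radiodetection and scintillation, relative to DMSO.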

| SMILES | AC50 |
| --- | --- |
| CC(=O)[O][Hg][c]1ccccc1 | 5.92 µM (active) |
| C=C(C)C(=O)[O][Sn]([CH2]CCC)([CH2]CCC)[CH2]CCC | 12.8 µM (active) |
| Cc1ccccc1N | 10.8 µM (active) |

Target: rat Neonicotinoid receptor (NNR), Chrna7 (gene 25302) (UniProt Q05941)
Sequence (Q05941 whole entry, looked up): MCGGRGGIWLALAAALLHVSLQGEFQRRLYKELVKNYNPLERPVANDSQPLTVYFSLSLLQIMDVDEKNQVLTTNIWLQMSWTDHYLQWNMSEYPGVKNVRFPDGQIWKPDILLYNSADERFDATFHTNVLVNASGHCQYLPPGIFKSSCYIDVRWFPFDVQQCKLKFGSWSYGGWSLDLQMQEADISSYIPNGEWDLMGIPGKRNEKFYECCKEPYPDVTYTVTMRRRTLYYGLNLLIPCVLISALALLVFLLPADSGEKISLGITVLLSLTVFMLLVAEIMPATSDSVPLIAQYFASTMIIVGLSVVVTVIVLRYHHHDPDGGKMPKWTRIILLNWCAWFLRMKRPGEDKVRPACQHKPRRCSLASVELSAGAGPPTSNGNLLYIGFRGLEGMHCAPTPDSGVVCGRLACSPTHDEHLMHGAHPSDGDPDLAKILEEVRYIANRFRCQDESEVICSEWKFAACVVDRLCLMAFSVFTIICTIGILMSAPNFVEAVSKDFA
Experiment: NVS_LGIC_rNNR_BungSens: NovaScreen (NVS) Ligand-Gated Ion Channel Assay for rat Neonicotinoid receptor (NNR) (AID 2283315)
Outline: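 Rat cortical membrane preparation incubated 2.5 h with tritiated or iodinated radioligand and test chemical. Bound radioactivity was filtered and counted by scintillation, and displacement was analysed against DMSO.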

| SMILES | AC50 | outcome |
| --- | --- | --- |
| CCN1CCC2(CC1)COc1cc3c(cc12)N(C(=O)c1ccc(-c2ccc(-c4nnc(C)o4)cc2C)cc1)CC3 | 21.2 µM (active) | – |
| C[C@@H]1C[C@@H]([C@H](O)CC2CC(=O)NC(=O)C2)C(=O)[C@@H](C)C1 | – | inactive |
| COc1cc2c(cc1OC)[C@@]13CCN4CC5=CCO[C@H]6CC(=O)N2[C@H]1[C@H]6[C@H]5C[C@H]43 | 25 µM (active) | – |

Target: rat Opioid Receptor, Non-selective Binding, Oprm1 (gene 25601) (UniProt P33535)
Sequence (P33535 whole entry, looked up): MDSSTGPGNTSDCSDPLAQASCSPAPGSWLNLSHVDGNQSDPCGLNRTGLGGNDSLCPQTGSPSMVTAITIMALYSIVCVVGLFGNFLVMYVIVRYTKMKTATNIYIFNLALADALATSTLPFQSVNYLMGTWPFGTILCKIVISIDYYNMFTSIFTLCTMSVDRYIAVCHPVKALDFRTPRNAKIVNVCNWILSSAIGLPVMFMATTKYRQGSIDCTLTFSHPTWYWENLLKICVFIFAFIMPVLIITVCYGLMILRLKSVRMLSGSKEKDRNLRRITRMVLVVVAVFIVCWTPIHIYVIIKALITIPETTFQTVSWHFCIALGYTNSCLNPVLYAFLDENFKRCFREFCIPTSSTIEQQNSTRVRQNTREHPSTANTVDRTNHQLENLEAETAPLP
Experiment: NVS_GPCR_rOpiate_NonSelective: NovaScreen (NVS) G Protein-Coupled Receptor Assay for rat Opioid Receptor, Non-selective Binding (AID 2283318)
Outline: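 Filter-based radioligand displacement using rat forebrain membrane preparations, measured 1.5 h post-dosing. Single-concentration duplicate screen at 25 uM, follow-up in concentration series; activity taken as signal loss relative to DMSO.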

| SMILES | outcome | AC50 |
| --- | --- | --- |
| CCN1CCC2(CC1)COc1cc3c(cc12)N(C(=O)c1ccc(-c2ccc(-c4nnc(C)o4)cc2C)cc1)CC3 | inactive | – |
| CC(=O)[O][Hg][c]1ccccc1 | – | 31.9 µM (active) |
| C=C(C)C(=O)[O][Sn]([CH2]CCC)([CH2]CCC)[CH2]CCC | – | 4.13 µM (active) |
| O=c1[nH]c(=O)[nH]c(=O)[nH]1 | inactive | – |

Test system: not listed separately
Experiment: NVS_IC_rCaDHPRCh_L: NovaScreen (NVS) Ion Channel Assay for rat Calcium Channel, Type L, Dihydropyridine Site (CaDHPRCh_L) (AID 2283320)
Procedure: NVS_IC_rCaDHPRCh_L is a biochemical, single-readout assay that uses extracted gene-proteins from Rat cortical membranes in a tissue-based cell-free assay. Measurements were taken 1 hour after chemical dosing in a 48-well plate.NVS_IC_rCaDHPRCh_L is one of one assay component(s) measured or calculated from the NVS_IC_rCaDHPRCh_L assay. It is designed to make measurements of radioligand binding, a form of binding reporter, as detected with scintillation counting signals by Filter-based radiodetection technology.Data from the assay component NVS_IC_rCaDHPRCh_L was analyzed into 1 assay endpoint. This assay endpoint, NVS_IC_rCaDHPRCh_L, was analyzed in the positive analysis fitting direction relative to DMSO as the negative control and baseline of activity. Using a type of binding reporter, loss-of-signal activity can be used to understand changes in the binding as they relate to the gene Cacna1a. Furthermore, this assay endpoint can be referred to as a primary readout, because the performed assay has only produced 1 assay endpoint. To generalize the intended target to other relatable targets, this assay endpoint is annotated to the ion channel intended target family, where the subfamily is calcium channel.
Binding assays used specific radioligands (tritiated, iodinated) with non-radioactive competitive displacement ligands in agonist or antagonist protocols (as indicated) and various reference compounds and inhibitors to titrate specific binding to receptors and transporters. Most enzyme assays (CYPs, kinases, phosphatases, proteases, HDACs) used recombinant protein and specific substrates (fluorescence mostly, some colorimetric and radioactive) and inhibitors, followed by a biochemical separation of substrate and product. All assays for the biochemical HTS were initially run in duplicate at a single concentration (10 uM for CYP450 assays and 25 uM for all others). Assay-chemical combinations meeting a pre-defined threshold (e.g., 30% inhibition and other criteria defined below) were then run in singleton concentration-response format with maximum concentration of 20 uM for CYPs and 50 uM for all others. Each assay was run with positive and negative controls, and concurrent controls on every plate. The follow-up (secondary) screen tested active chemical-pairs in concentration series, as well as a few additional assays not tested in the primary screen, some selected negative inactives, and several cases re-run in the concentration series for confirmatory purposes.

| SMILES | AC50 | outcome |
| --- | --- | --- |
| CCN1CCC2(CC1)COc1cc3c(cc12)N(C(=O)c1ccc(-c2ccc(-c4nnc(C)o4)cc2C)cc1)CC3 | 4.93 µM (active) | – |
| CC(=O)[O][Hg][c]1ccccc1 | 40.5 µM (active) | – |
| Oc1cccc2cccnc12 | – | inactive |
| C=C(C)C(=O)[O][Sn]([CH2]CCC)([CH2]CCC)[CH2]CCC | 12.3 µM (active) | – |

Target: Sodium channel protein type 1 subunit alpha (Rattus norvegicus) (UniProt P04774)
Experiment: NVS_IC_rNaCh_site2: NovaScreen (NVS) Ion Channel Assay for rat Sodium Channel, Site 2 (NaCh) (AID 2283322);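 note: hit means loss of radioligand binding signal relative to DMSO so AC50 marks displacement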
Outline: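 Initial duplicate single-point testing at 25 uM, followed by concentration-response runs for actives. Binding of radioligand to rat forebrain membranes quantified after 1 h via filter-based radiodetection.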

| SMILES | AC50 | outcome |
| --- | --- | --- |
| CCN1CCC2(CC1)COc1cc3c(cc12)N(C(=O)c1ccc(-c2ccc(-c4nnc(C)o4)cc2C)cc1)CC3 | 3.44 µM (active) | – |
| CCNc1nc(NC(C)(C)C)nc(SC)n1 | 12.1 µM (active) | – |
| CCSC(C)CC1CC(=O)C(C(CC)=NOC/C=C/Cl)=C(O)C1 (centres undefined) | – | inactive |
| CC(C)(C)CC(C)(C)c1ccc(O)cc1 | – | inactive |
| N#CCc1ccc(Cl)cc1 | – | inactive |
| C=C(C)C(=O)[O][Sn]([CH2]CCC)([CH2]CCC)[CH2]CCC | 25 µM (active) | – |
| CCC(=O)C(CC(C)N(C)C)(c1ccccc1)c1ccccc1 (centres undefined) | 1.97 µM (active) | – |
| CCCCCCCCC(=O)NCc1ccc(O)c(OC)c1 | 1.55 µM (active) | – |
| O=C(Cl)c1ccc(Cl)cc1 | – | inactive |
| NC(=S)Nc1ccccc1 | 0.569 µM (active) | – |
